Assay outcomes deposited in PubChem BioAssay by National Center for Advancing Translational Sciences (NCATS).
Cycloheximide cs: counter-screen for Shiga toxin inhibitors: cycloheximide protein synthesis inhibition | cell reporter, cycloheximide protein synthesis inhibition counterscreen | max response, % | hit rate 12% among 300,000; in the data active = max response mostly above about 13%, no sharp cut-off; inactive = mostly below about 14%; note: read at 38.3 µM for the half of the compounds with a filed dose
Pf growth 96h: P. falciparum growth inhibition at 96 hours. P. falciparum luciferase reporter growth, 96 h. Potency, µM (top dose mostly 28.7 µM), usual class: inhibitors. hit rate 6.9% among 320,000. AID 504834
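P. falciparum expressing integrated firefly luciferase, in erythrocytes at 2% hematocrit, 0.05% parasitemia, incubated with compounds 96 h at 37 C, 5% CO2. Growth inhibition read as loss of luminescence; two-generation exposure targets delayed-death apicoplast inhibitors.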
SARS PLpro yeast: blocks SARS-CoV papain-like protease in a yeast assay; S. cerevisiae expressing SARS-CoV PLpro, growth rescue; Potency, µM (top dose mostly 32.9 µM), hits mostly activators; hit rate 0.19% among 330,000; calls by dose curve; note: nearly all actives have a fitted effect of over 55% in size
NS1 inh: influenza NS1 inhibition; Potency, µM (doses to about 46.1 µM); hit rate 0.4% among 270,000; AID 2326; calls by dose curve; note: actives are rising curves; nearly all actives have a fitted effect of over 50% in size
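OD600 was taken as the measure of yeast growth restored by compound in an NS1-expressing S. cerevisiae strain. Cells had been washed out of glucose medium and diluted 1:100 into galactose -URA medium, pH 6.0.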
Pf growth 48h: inhibits P. falciparum growth in the first generation, 48 h; P. falciparum luciferase growth in erythrocytes, 48 h; Potency, µM (doses to about 28.7 µM), hits mostly inhibitors; hit rate 5.9% among 310,000; AID 504832
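Growth was read as firefly luciferase luminescence after a 48 h, 37 C, 5% CO2 exposure of compounds to reporter-bearing P. falciparum cultures (0.1% parasitemia, 2% hematocrit final) in Albumax-supplemented RPMI 1640.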
Shiga inhibitor: Shiga toxin inhibition; Vero cells, Shiga toxin protein synthesis inhibition reporter; inhibition, % at 38.7 µM; hit rate 9.2% among 290,000; AID 2315; in the data active = inhibition mostly above about 28%, no sharp cut-off; inactive = mostly below about 43%
Of the large screens only hits and unclear results are named; the others gave an inactive call. Compounds with a hit are over-represented: about 21% of the library has one in this group of screens. Unless noted, calls come from the whole dose curve; as a rule, active = well fitted inhibition curve with a large enough effect; inconclusive = small, poorly fitted or top-dose-only effect, or another doubt; inactive = no such curve, though single readings can be large or run the other way.

O=C(Nc1ccccc1[N+](=O)[O-])c1cc(S(=O)(=O)N2CCOCC2)cs1	Cycloheximide cs 19, Pf growth 96h inconclusive
COc1ccccc1C(=O)N/N=C(\C)CC(=O)Nc1ccc(Cl)cn1	Cycloheximide cs 37, Shiga inhibitor 50
COc1ccc(OCCOC(=O)c2cccs2)cc1	Cycloheximide cs 32.5, Shiga inhibitor 77.3
CC(C)CCN1CCN(Cc2cccn2-c2ccc(Cl)cn2)CC1CCO (stereo not drawn)	Pf growth 48h 9.3µM
Cc1ccc(C)c(NC(=O)CNC(=O)N2CC(=O)Nc3ccccc32)c1	none
CC1CN(c2ccc(NC(=O)c3ccco3)cc2C(=O)O)CC(C)O1 (stereo not drawn)	none
CCCc1ccc(C(=O)O)cc1	Pf growth 96h inconclusive (no result: Cycloheximide cs, SARS PLpro yeast, NS1 inh, Shiga inhibitor)
CCc1ccc(NC2=CC(=O)C(=O)c3ccccc32)cc1	Pf growth 96h 0.0738µM, Pf growth 48h 0.0828µM (no result: Cycloheximide cs, NS1 inh, Shiga inhibitor)
COC(=O)c1ccc(NC(=O)CSc2nc3ncccc3[nH]2)cc1	Cycloheximide cs 12
COc1ccc(Br)cc1/C=N/NC(=O)c1cccnc1	none
COc1cccc(N2CC(NC(=O)C(=O)c3c[nH]c4ccccc34)CC2=O)c1 (stereo not drawn)	Pf growth 48h inconclusive (no result: Cycloheximide cs, NS1 inh, Shiga inhibitor)
Cc1cc(C)n2nc(CNS(=O)(=O)c3ccc(CC(C)C)cc3)nc2n1	none
CC(C)(C)C1CCc2onc(C(=O)Nc3cnn(Cc4ccc(F)cc4)c3)c2C1 (stereo not drawn)	none
COc1ccc(S(=O)(=O)N2CCCCCC2)cc1C(=O)Nc1ccccn1	Pf growth 96h inconclusive
CC(NC(=O)COc1cc(=O)n(C)c2ccccc12)c1ccc2c(c1)OCCO2 (stereo not drawn)	Pf growth 96h 8.3µM
CCOc1ccc(/C=C/C(=O)c2c(O)cc(C)oc2=O)cc1	Cycloheximide cs 42, NS1 inh inconclusive, Shiga inhibitor 57
CCOC(=O)CNC(=O)CSc1nnc(NC(=O)c2ccc3c(c2)OCO3)s1	Cycloheximide cs 12.0, Pf growth 48h inconclusive, Shiga inhibitor 21.7
O=C(Oc1ccc(-c2cnc3ccccc3n2)cc1)c1ccc(Cl)c([N+](=O)[O-])c1	Cycloheximide cs 36.8, Shiga inhibitor 47.7
O=C(CSc1ccc(Cl)cc1)N1CCCC1	Cycloheximide cs 45.6
C=CC[n+]1c(/C=C2\C=Cc3cc(C)ccc3N2CC)ccc2ccccc21	Pf growth 96h inconclusive, Pf growth 48h 13µM (no result: NS1 inh)
Cc1cccc(NC(=O)C23CCC(C)(C(=O)O2)C3(C)C)c1 (stereo not drawn)	none
CC(=O)Nc1ccc(-c2nnc(SCC(=O)Nc3ccc4c(c3)oc3ccccc34)n2C)cc1	Cycloheximide cs 16, Pf growth 96h inconclusive
Cc1ccc(C(=O)N2CCCc3ccccc32)c(F)c1F	Pf growth 96h inconclusive (no result: Shiga inhibitor)
O=C(COC(=O)C1CCCCC1)Nc1cccc(Br)c1	Pf growth 96h inconclusive (no result: Cycloheximide cs, NS1 inh, Shiga inhibitor)
Cc1ccc2cc3cc(C(=O)NCc4ccco4)oc3nc2c1	Cycloheximide cs 23, Pf growth 96h inconclusive, Pf growth 48h 2.9µM, Shiga inhibitor 32
Cc1ccn2c(=O)c(NC(=O)c3cccs3)c(C)nc2c1	none (no result: Cycloheximide cs, NS1 inh, Shiga inhibitor)
Cc1cc(C(=O)COC(=O)c2ccccc2O)c(C)n1Cc1cccs1	none (no result: Pf growth 96h)
COC(=O)c1ccc(C2NC(=S)N(c3ccccc3)C(C)=C2C(=O)Nc2ccccc2OC)cc1 (stereo not drawn)	Pf growth 48h 13.1µM (no result: Pf growth 96h)
CSc1nc2cc(C)nn2c(-c2ccccc2)c1C#N	none
COc1ccc(S(=O)(=O)N2CCC(C(=O)NC(c3nc4ccccc4[nH]3)C(C)C)CC2)cc1 (stereo not drawn)	Pf growth 96h inconclusive, Pf growth 48h 10µM (no result: Cycloheximide cs, NS1 inh, Shiga inhibitor)
CC[C@@]1(C(=O)OC)N[C@H](CN(C)C(=O)c2ccc(C)cc2)[C@@H]2C(=O)N(Cc3ccccc3)C(=O)[C@@H]21	none (no result: Cycloheximide cs, Pf growth 96h, NS1 inh, Pf growth 48h, Shiga inhibitor)
CN(C)/N=C/c1ccc(OS(=O)(=O)c2ccccc2)cc1	Cycloheximide cs 47, Shiga inhibitor 64
CCCCOc1ccc(-c2ncc([N+](=O)[O-])cn2)cc1	none
Cc1ccc(OCC(=O)c2c[nH]c3ccccc23)c([N+](=O)[O-])n1	Cycloheximide cs 51.2, Pf growth 48h inconclusive, Shiga inhibitor 80.6 (no result: NS1 inh)
O=C(Nc1ccc(F)cc1)c1cc2ccccc2o1	Cycloheximide cs 46.3, Pf growth 96h inconclusive, Shiga inhibitor 57.7
Cn1c(N)c(C(=O)CSc2nn(-c3ccccc3)c(=S)s2)c(=O)n(C)c1=O	none (no result: Cycloheximide cs, NS1 inh, Shiga inhibitor)
O=C(NCCOc1ccc(Cl)cc1)c1ccc2ccccc2n1	Cycloheximide cs 9.3
COc1ccc(C(=O)N[C@H](C(=O)NCc2cccs2)C(C)C)cc1	none
NS(=O)(=O)c1ccc(CCNC(=O)CNC(=O)c2ccc(Oc3ccccc3)cc2)cc1	none
CSCCC(NC(=O)CCNC(=O)c1ccccc1Cl)c1nc2ccccc2[nH]1 (stereo not drawn)	none (no result: Cycloheximide cs, NS1 inh, Shiga inhibitor)
Cc1ccc(NC(=O)CN(C)C(=O)c2cc3ccccc3o2)cc1	Pf growth 48h inconclusive (no result: NS1 inh)
CN(C(=O)COc1ccc(Cl)cc1Cl)c1nnc(C23CC4CC(CC(C4)C2)C3)s1	Pf growth 96h 13.1µM, Pf growth 48h inconclusive
COc1ccc(CC(=O)Nc2ccc(-c3nnc(-c4ccccc4)o3)cc2)cc1OC	Cycloheximide cs 15, NS1 inh inconclusive (no result: Pf growth 96h)
CCN(Cc1ccccc1)C(=O)c1cc2c(=O)oc3ccc(C)cc3c2s1	Pf growth 96h 4.7µM (no result: Pf growth 48h)
C=CCn1c(SC(C)C(=O)NCc2ccc3c(c2)OCO3)nc2scc(-c3ccccc3)c2c1=O (stereo not drawn)	Pf growth 96h 6.6µM, Pf growth 48h inconclusive
Cc1ccc(C)c(NC(=O)CCC(=O)N/N=C/c2ccc3c(c2)OCO3)c1	Cycloheximide cs 19.7
COc1ccc(-c2ncncc2-c2ccccc2)c(O)c1	Pf growth 96h inconclusive, Pf growth 48h inconclusive
CCc1ccccc1NC(=O)c1cc(-c2ccc(F)cc2)on1	none (no result: NS1 inh)
O=C1N(Cc2cccc(Cl)c2)C[C@@H]2C[C@@H](c3c[nH]c4ccccc34)N3CCC[C@@]123	Pf growth 96h inconclusive, Pf growth 48h inconclusive
COc1ccc(NC(=O)N2CCc3ccccc3C2)c(OC)c1	Cycloheximide cs 16.5, Shiga inhibitor 36.3
CC1CC(C)CN(S(=O)(=O)c2cccc(C(=O)N3CCN(c4ccc(F)cc4)CC3)c2)C1 (stereo not drawn)	Pf growth 96h inconclusive, Pf growth 48h 11.7µM (no result: Cycloheximide cs, NS1 inh, Shiga inhibitor)
CN(C)c1ccc(-c2nnn(CC(=O)N3c4ccccc4CCc4ccccc43)n2)cc1	Pf growth 48h 2.1µM
Cc1cc(/C=N/NC(=O)Cn2c3ccccc3c(=O)c3ccccc32)c(C)n1-c1ccccc1	Pf growth 96h inconclusive, Pf growth 48h inconclusive
COc1cccc(C(=O)Nc2ccc(NC(=O)C(C)(C)C)cn2)c1	Cycloheximide cs 12.0, Pf growth 96h inconclusive, Shiga inhibitor 41.1
CS(=O)(=O)N(CC(=O)N1CCCCCC1)c1cccc([N+](=O)[O-])c1	none (no result: Shiga inhibitor)
COc1ccc(C2CC(C(F)(F)F)n3ncc(C(=O)Nc4cccc(O)c4)c3N2)cc1OC (stereo not drawn)	Pf growth 48h 10.4µM (no result: Pf growth 96h)
